Source: PubChem BioAssay AID1159580 (chemical genetic matrix, 2015)
Out of some 5,500 compounds screened, about 2,000 (36%) were called active. Inconclusive results (about 18%) are left out. No stated cut-off is given here; in the data, active means normalized growth mostly below about 0.91 (no sharp cut-off); inconclusive means no clear call, values can overlap the other calls; inactive means mostly above about 0.92. The list shows a part of the results.

Test: chemical genetic growth profiling, strain panel (AID 1159580);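 further: tested at 20 µM; growth read once vehicle control cultures reached saturation at 30 °C; 1 = growth at the plate median or of vehicle wells; lower values mean less growth of the strain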
Settings: growth OD

Measured: normalized growth

Nc1c(Br)cc(Br)cc1CNC1CCC(O)CC1 (stereo not given)
inactive: S. cerevisiae deletion strains, locus YJR066W, strain TOR1, active compounds read low 0.936 | S. cerevisiae deletion strains, locus YKL009W, strain mrt4, active compounds read low 0.985 | S. cerevisiae deletion strains, locus YKL068W, active compounds read low 0.997 | S. cerevisiae deletion strains, locus YKL085W, strain MDH1 (second series), active compounds read low 1 | S. cerevisiae deletion strains, locus YKL085W, strain MDH1, active compounds read low 1 | S. cerevisiae deletion strains, locus YKL160W, strain elf1, active compounds read low 1 | S. cerevisiae deletion strains, locus YKL190W, strain CNB1, active compounds read low 1.01 | S. cerevisiae deletion strains, locus YKR001C, strain vps1, active compounds read low 0.994 | S. cerevisiae deletion strains, locus YKR026C, strain gcn3, active compounds read low 1.01 | S. cerevisiae deletion strains, locus YKR091W, strain srl3, active compounds read low 1.02 | S. cerevisiae deletion strains, locus YLL001W, strain dnm1, active compounds read low 1.02 | S. cerevisiae deletion strains, locus YLL026W, active compounds read low 1.01 | S. cerevisiae deletion strains, locus YLL041C, strain sdh2, active compounds read low 0.993 | S. cerevisiae deletion strains, locus YLR027C, strain aat2, active compounds read low 0.997 | S. cerevisiae deletion strains, locus YLR039C, strain RIC1, active compounds read low 1.03 | S. cerevisiae deletion strains, locus YLR058C, strain SHM2, active compounds read low 1 | S. cerevisiae deletion strains, locus YLR102C, strain apc9, active compounds read low 1.01 | S. cerevisiae deletion strains, locus YLR113W, strain HOG1, active compounds read low 1.07 | S. cerevisiae deletion strains, locus YLR221C, strain rsa3, active compounds read low 1.01 | S. cerevisiae deletion strains, locus YLR258W, strain gsy2, active compounds read low 1 | S. cerevisiae deletion strains, locus YLR262C, strain YPT6 (second series), active compounds read low 0.974 | S. cerevisiae deletion strains, locus YLR262C, strain YPT6, active compounds read low 1.04 | S. cerevisiae deletion strains, locus YLR268W, strain sec22, active compounds read low 0.982 | S. cerevisiae deletion strains, locus YLR320W, strain mms22, active compounds read low 1.03 | S. cerevisiae deletion strains, locus YLR330W, strain CHS5, active compounds read low 1.01 | S. cerevisiae deletion strains, locus YLR342W, strain FKS1 (second series), active compounds read low 1.01 | S. cerevisiae deletion strains, locus YLR342W, strain FKS1, active compounds read low 1.02 | S. cerevisiae deletion strains, locus YLR357W, strain rsc2, active compounds read low 1.03 | S. cerevisiae deletion strains, locus YLR370C, strain arc18, active compounds read low 0.997 | S. cerevisiae deletion strains, locus YLR371W, strain rom2, active compounds read low 1.01 | S. cerevisiae deletion strains, locus YLR384C, strain iki3, active compounds read low 1.01 | S. cerevisiae deletion strains, locus YLR418C, strain cdc73, active compounds read low 0.949 | S. cerevisiae deletion strains, locus YML016C, strain PPZ1, active compounds read low 1 | S. cerevisiae deletion strains, locus YML032C, strain rad52, active compounds read low 0.996 | S. cerevisiae deletion strains, locus YML120C, strain ndi1, active compounds read low 1.05 | S. cerevisiae deletion strains, locus YML124C, strain tub3, active compounds read low 0.996 | S. cerevisiae deletion strains, locus YMR058W, strain fet3, active compounds read low 1.02 | S. cerevisiae deletion strains, locus YMR078C, strain ctf18, active compounds read low 1.01 | S. cerevisiae deletion strains, locus YMR125W, strain sto1, active compounds read low 1.01 | S. cerevisiae deletion strains, locus YMR129W, active compounds read low 1.02 | S. cerevisiae deletion strains, locus YMR205C, strain PFK2, active compounds read low 1 | S. cerevisiae deletion strains, locus YMR223W, strain ubp8, active compounds read low 0.991 | S. cerevisiae deletion strains, locus YMR231W, strain pep5, active compounds read low 1.02 | S. cerevisiae deletion strains, locus YMR307W, strain GAS1, active compounds read low 1.12 | S. cerevisiae deletion strains, locus YNL067W, strain RPL9B, active compounds read low 0.994 | S. cerevisiae deletion strains, locus YNL071W, strain lat1, active compounds read low 1.01 | S. cerevisiae deletion strains, locus YNL128W, strain TEP1, active compounds read low 1.02 | S. cerevisiae deletion strains, locus YNL153C, strain GIM3, active compounds read low 0.99 | S. cerevisiae deletion strains, locus YNL183C, strain NPR1, active compounds read low 0.981 | S. cerevisiae deletion strains, locus YNL209W, strain ssb2, active compounds read low 1 | S. cerevisiae deletion strains, locus YNL233W, strain BNI4, active compounds read low 0.991 | S. cerevisiae deletion strains, locus YNL248C, strain rpa49, active compounds read low 1 | S. cerevisiae deletion strains, locus YNL250W, strain rad50, active compounds read low 0.994 | S. cerevisiae deletion strains, locus YNL271C, strain bni1, active compounds read low 1 | S. cerevisiae deletion strains, locus YNL298W, strain CLA4, active compounds read low 1.03 | S. cerevisiae deletion strains, locus YNL307C, strain MCK1, active compounds read low 1.01 | S. cerevisiae deletion strains, locus YNL322C, strain KRE1 (second series), active compounds read low 1.02 | S. cerevisiae deletion strains, locus YNL322C, strain KRE1, active compounds read low 1 | S. cerevisiae deletion strains, locus YNR049C, strain mso1, active compounds read low 0.987 | S. cerevisiae deletion strains, locus YNR052C, strain pop2, active compounds read low 1 | S. cerevisiae deletion strains, locus YOL006C, strain TOP1, active compounds read low 0.95 | S. cerevisiae deletion strains, locus YOL012C, strain htz1 0.731 | S. cerevisiae deletion strains, locus YOL147C, strain pex11, active compounds read low 0.998 | S. cerevisiae deletion strains, locus YOR001W, strain rrp6, active compounds read low 0.996 | S. cerevisiae deletion strains, locus YOR061W, strain CKA2, active compounds read low 1.01 | S. cerevisiae deletion strains, locus YOR069W, strain VPS5, active compounds read low 1 | S. cerevisiae deletion strains, locus YOR070C, strain gyp1, active compounds read low 1 | S. cerevisiae deletion strains, locus YOR080W, strain dia2, active compounds read low 1.02 | S. cerevisiae deletion strains, locus YOR083W, strain WHI5, active compounds read low 0.997 | S. cerevisiae deletion strains, locus YOR106W, strain vam3, active compounds read low 1.02 | S. cerevisiae deletion strains, locus YOR136W, strain idh2, active compounds read low 0.995 | S. cerevisiae deletion strains, locus YOR144C, strain elg1, active compounds read low 0.994 | S. cerevisiae deletion strains, locus YOR184W, strain ser1, active compounds read low 0.992 | S. cerevisiae deletion strains, locus YOR231W, strain MKK1, active compounds read low 1.06 | S. cerevisiae deletion strains, locus YOR265W, strain rbl2, active compounds read low 1.01 | S. cerevisiae deletion strains, locus YOR270C, strain vph1, active compounds read low 1.01 | S. cerevisiae deletion strains, locus YOR290C, strain snf2, active compounds read low 0.984 | S. cerevisiae deletion strains, locus YOR316C, strain cot1, active compounds read low 1 | S. cerevisiae deletion strains, locus YPL051W, strain arl3, active compounds read low 1.01 | S. cerevisiae deletion strains, locus YPL055C, strain LGE1, active compounds read low 0.978 | S. cerevisiae deletion strains, locus YPL078C, strain atp4, active compounds read low 0.999 | S. cerevisiae deletion strains, locus YPL106C, strain sse1, active compounds read low 1.03 | S. cerevisiae deletion strains, locus YPL240C, strain hsp82, active compounds read low 1.01 | S. cerevisiae deletion strains, locus YPL256C, strain CLN2, active compounds read low 1.06 | S. cerevisiae deletion strains, locus YPR119W, strain clb2, active compounds read low 1 | S. cerevisiae deletion strains, locus YPR141C, strain kar3, active compounds read low 0.99 | S. cerevisiae deletion strains, locus YPR163C, strain tif3, active compounds read low 1 | S. cerevisiae deletion strains, locus YPR167C, strain met16, active compounds read low 0.998 | S. cerevisiae deletion strains, strain wtn01, active compounds read low 1 | S. cerevisiae strains, strain wild type, active compounds read low 1.01
